Compounds without any hit were thinned out: in the full panel of roughly 83,000, 20% have a hit.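 In brief: 96-well plates, 48 h treatment, single concentration, percent growth endpoint.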 The source made the active and inactive calls. The calls were made as follows: active = growth percent below 10; inactive = the rest.
How the values were obtained:
Assay in all cases: NCI-60 one-dose screen, 48 h (100 = growth as untreated, 0 = no growth, -100 = all killed)
Conditions in all cases: 10 µM unless noted
NCI-H23 lung = test system: NCI-H23 lung
NCI-H226 lung = test system: NCI-H226 lung
NCI-H322M lung = test system: NCI-H322M lung
HOP-62 NSCLC = test system: HOP-62 NSCLC
NCI-H460 lung = test system: NCI-H460 lung
HOP-92 NSCLC = test system: HOP-92 NSCLC
NCI-H522 lung = test system: NCI-H522 lung
A549/ATCC NSCLC = test system: A549/ATCC NSCLC
786-0 renal = test system: 786-0 renal
COLO 205 colon = test system: COLO 205 colon
DU-145 prostate = test system: DU-145 prostate
K-562 leukemia = test system: K-562 leukemia
MALME-3M melanoma = test system: MALME-3M melanoma
MDA-MB-231 breast = test system: MDA-MB-231 breast
RXF 393 renal = test system: RXF 393 renal
SF-268 CNS = test system: SF-268 CNS
SF-295 CNS = test system: SF-295 CNS
SF-539 CNS = test system: SF-539 CNS
UACC-257 melanoma = test system: UACC-257 melanoma
M14 melanoma = test system: M14 melanoma

Measured: growth

CCN1CC(=O)N(/N=C2\C(=O)Nc3ccccc32)C1=S
inactive: NCI-H23 lung 91.4% | NCI-H226 lung 69.6% | NCI-H322M lung 88.6% | HOP-62 NSCLC 87% | NCI-H460 lung 88.3% | HOP-92 NSCLC 87.8% | NCI-H522 lung 85.4% | A549/ATCC NSCLC 98.9% | 786-0 renal 103% | COLO 205 colon 101% | DU-145 prostate 112% | K-562 leukemia 106% | MALME-3M melanoma 91% | MDA-MB-231 breast 88.5% | RXF 393 renal 76.5% | SF-268 CNS 103% | SF-295 CNS 96.6% | SF-539 CNS 94.1% | UACC-257 melanoma 103% | M14 melanoma 86%

COCCn1cc(-c2nc(-c3cc4cccnc4n3CCOC)cs2)c2cc(OC)ccc21
active: K-562 leukemia 0.391%
inactive: NCI-H23 lung 61.5% | NCI-H226 lung 63.1% | NCI-H322M lung 39.5% | HOP-62 NSCLC 74.7% | NCI-H460 lung 40.2% | HOP-92 NSCLC 47.1% | NCI-H522 lung 16.7% | A549/ATCC NSCLC 46% | 786-0 renal 58.5% | COLO 205 colon 44.3% | DU-145 prostate 72.4% | MALME-3M melanoma 119% | MDA-MB-231 breast 23.7% | RXF 393 renal 66.3% | SF-268 CNS 74.2% | SF-295 CNS 74.2% | SF-539 CNS 62.6% | UACC-257 melanoma 94.7% | M14 melanoma 69.4%

COc1cc2oc(-c3cccc(NC(=O)c4cccc(Br)c4)c3)cc(=O)c2c(OC)c1OC
inactive: NCI-H23 lung 57.2% | NCI-H226 lung 73.7% | NCI-H322M lung 76.4% | HOP-62 NSCLC 55.5% | NCI-H460 lung 34.7% | HOP-92 NSCLC 47.5% | NCI-H522 lung 38.6% | A549/ATCC NSCLC 49.3% | 786-0 renal 59% | COLO 205 colon 57.8% | DU-145 prostate 54.4% | K-562 leukemia 25.8% | MALME-3M melanoma 53% | MDA-MB-231 breast 63.5% | RXF 393 renal 54.9% | SF-268 CNS 59.7% | SF-295 CNS 40.9% | SF-539 CNS 69% | UACC-257 melanoma 83.8% | M14 melanoma 59%

CC(=O)Cc1nsc(NC(=O)c2cc(-c3cc(Cl)cc(Cl)c3)oc2C)n1
inactive: NCI-H23 lung 101% | NCI-H226 lung 96.3% | NCI-H322M lung 100% | HOP-62 NSCLC 95.9% | NCI-H460 lung 103% | HOP-92 NSCLC 105% | NCI-H522 lung 86.6% | A549/ATCC NSCLC 94.3% | 786-0 renal 98% | COLO 205 colon 107% | DU-145 prostate 108% | K-562 leukemia 100% | MALME-3M melanoma 111% | MDA-MB-231 breast 104% | RXF 393 renal 105% | SF-268 CNS 88.1% | SF-295 CNS 99.4% | SF-539 CNS 98.5% | UACC-257 melanoma 89% | M14 melanoma 105%

CC1(C)CC2=C3C=C[C@@H]4[C@@]5(C)CCC(=O)C(C)(C)[C@@H]5CC[C@@]4(C)[C@]3(C)CC[C@@]2(C(=O)O)CC1=O
inactive: NCI-H23 lung 71.6% | NCI-H226 lung 53% | NCI-H322M lung 59.7% | HOP-62 NSCLC 76% | NCI-H460 lung 76.7% | HOP-92 NSCLC 25.8% | NCI-H522 lung 65.1% | A549/ATCC NSCLC 48.3% | 786-0 renal 31.7% | COLO 205 colon 68.6% | DU-145 prostate 97.2% | K-562 leukemia 92.1% | MALME-3M melanoma 39.1% | MDA-MB-231 breast 75.3% | RXF 393 renal 54.8% | SF-268 CNS 53.3% | SF-295 CNS 75.3% | SF-539 CNS 65.7% | UACC-257 melanoma 43.2% | M14 melanoma 46.8%

CC(=O)Nc1nc2ccc(NS(=O)(=O)c3cccc4c(N(C)C)cccc34)cc2[nH]1
inactive: NCI-H23 lung 70.5% | NCI-H226 lung 68.7% | NCI-H322M lung 82.2% | HOP-62 NSCLC 69.3% | NCI-H460 lung 68% | HOP-92 NSCLC 72.2% | NCI-H522 lung 43.3% | A549/ATCC NSCLC 68% | 786-0 renal 79.7% | COLO 205 colon 65.9% | DU-145 prostate 87.8% | K-562 leukemia 20.6% | MALME-3M melanoma 52.3% | MDA-MB-231 breast 63.5% | RXF 393 renal 53.8% | SF-268 CNS 65.6% | SF-295 CNS 37.3% | SF-539 CNS 57.9% | UACC-257 melanoma 61.9% | M14 melanoma 35.9%

CCN1C(=O)N(CC)C2C1NN=c1s/c(=C\c3cccc([N+](=O)[O-])c3)c(=O)n12 (stereo not given)
active: NCI-H460 lung 5.14% | NCI-H522 lung -4.92% | COLO 205 colon 1.16% | DU-145 prostate 8.55% | SF-539 CNS -4.28%
inactive: NCI-H23 lung 36.4% | NCI-H226 lung 58.2% | NCI-H322M lung 45.5% | HOP-62 NSCLC 40% | HOP-92 NSCLC 55.2% | A549/ATCC NSCLC 20.2% | 786-0 renal 25% | K-562 leukemia 10.5% | MALME-3M melanoma 47.4% | MDA-MB-231 breast 12.4% | RXF 393 renal 31.4% | SF-268 CNS 54% | SF-295 CNS 15% | UACC-257 melanoma 59.7% | M14 melanoma 12.2%

From PubChem BioAssay (NCI)
